# Experimental data taken from PubChem BioAssay (NCI).
# The panel holds about 83,000 compounds, 20% with a hit somewhere; the sample as a whole holds those more often.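 Assay: single dose, 48 h. Readout: percent growth (0 = no net growth; negative = cell death). Active: <10.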 Unmarked numbers belong to inactive results. The source made the active and inactive calls.
# How the values were obtained:
# Test in all cases: NCI-60 one-dose screen, 48 h (100 = growth as untreated, 0 = no growth, -100 = all killed)
# Conditions in all cases: 10 µM unless noted
# [1] = test system: NCI-H23 lung
# [2] = test system: NCI-H226 lung
# [3] = test system: NCI-H322M lung
# [4] = test system: HOP-62 NSCLC
# [5] = test system: NCI-H460 lung
# [6] = test system: HOP-92 NSCLC
# [7] = test system: NCI-H522 lung
# [8] = test system: A549/ATCC NSCLC
# [9] = test system: 786-0 renal
# [10] = test system: COLO 205 colon
# [11] = test system: DU-145 prostate
# [12] = test system: K-562 leukemia
# [13] = test system: MALME-3M melanoma
# [14] = test system: MDA-MB-231 breast
# [15] = test system: RXF 393 renal
# [16] = test system: SF-268 CNS
# [17] = test system: SF-295 CNS
# [18] = test system: SF-539 CNS
# [19] = test system: UACC-257 melanoma
# [20] = test system: M14 melanoma
SMILES,growth [1] [%],growth [2] [%],growth [3] [%],growth [4] [%],growth [5],growth [6] [%],growth [7],growth [8] [%],growth [9] [%],growth [10],growth [11],growth [12],growth [13] [%],growth [14],growth [15],growth [16] [%],growth [17],growth [18],growth [19] [%],growth [20]
COc1ccc(Nc2nn3c(C)cc(C)nc3c2C(=O)Nc2ccc(C)cc2)c(OC)c1,92.7,101,92.8,85.8,101%,87.1,88.6%,93.5,90.9,98.7%,113%,108%,124,108%,107%,100,107%,102%,98.6,101%
COc1ccc2c(c1)NC1=C(C(=O)OC1)C2c1cc(OC)c2c(c1)OCO2 (stereo not given),33,34,52.4,43.2,4.54% (active),43.8,-13.1% (active),12,22.3,-56.9% (active),-20.6% (active),10.8%,52.7,11.3%,28%,22.8,6.7% (active),6.15% (active),71.6,5.09% (active)
CC1CCC(C)N(C)C1 (stereo not given),104,101,100,107,109%,84.4,104%,103,94.4,110%,122%,98.9%,101,98.2%,100%,108,116%,103%,105,96.8%
Cc1ccc(S(=O)(=O)NCCNc2cc(-c3cn(C(C)(C)C)nc3-c3cccc(O)c3)ccn2)cc1,74.7,61.8,82.2,93.3,60.8%,75.1,68.1%,70.6,68.5,18.1%,88.9%,18.6%,61.8,76.6%,68.2%,62,71.6%,64.5%,79.2,86.9%
CCOC(=O)c1cn2c3c(cccc3c1=O)C(=O)/C(=C/c1cccc(Cl)c1Cl)C2,93,83,97.4,81.8,107%,63.8,73.1%,98.2,90.6,117%,106%,91%,116,89.5%,87%,87.9,95.8%,101%,87.5,98.7%
COc1ccc(-c2c(-c3cc(OC)c4c(c3)OCO4)noc2N)cc1,40.6,22.8,51.1,10.3,4.43% (active),35.4,4.5% (active),13.3,14.5,-88.9% (active),-7.24% (active),8.5% (active),54.4,-3.97% (active),8.2% (active),16.6,2.31% (active),0.998% (active),74.6,12%
CCn1c2ccccc2c2cc(NC(=O)Nc3ccc([N+](=O)[O-])cc3C)ccc21,41.5,74.9,77.8,49.4,19.5%,57.9,9.7% (active),31.5,38.9,29.9%,65.7%,8.55% (active),64.5,29.3%,-31.1% (active),64.9,13.1%,47%,20,32.6%
CCN(CC)c1ccc(N=O)cc1,81.7,101,87.7,91.8,58.9%,51.9,-80.9% (active),59.7,91.8,13.9%,80.9%,23.5%,71.1,47.4%,72.5%,59.1,92.7%,77.2%,33.2,75.3%
